# RGS7-Gao: RGS7-Galphao binding modulators, primary screen, biochemical, multiplexed bead flow cytometry | actives lie on both sides | binding response (% of control), % at 10 µM | 220,000 tested, 0.35% active | AID 1439, 2008; in the data active = binding response below about 49% or above about 150%; inconclusive = no clear call, values can overlap the other calls; inactive = in between;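 note: fluorescent Galphao held in activated GDP-AlF4 state binding bead-coupled RGS7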
# Target sequence (P09471 whole entry, looked up): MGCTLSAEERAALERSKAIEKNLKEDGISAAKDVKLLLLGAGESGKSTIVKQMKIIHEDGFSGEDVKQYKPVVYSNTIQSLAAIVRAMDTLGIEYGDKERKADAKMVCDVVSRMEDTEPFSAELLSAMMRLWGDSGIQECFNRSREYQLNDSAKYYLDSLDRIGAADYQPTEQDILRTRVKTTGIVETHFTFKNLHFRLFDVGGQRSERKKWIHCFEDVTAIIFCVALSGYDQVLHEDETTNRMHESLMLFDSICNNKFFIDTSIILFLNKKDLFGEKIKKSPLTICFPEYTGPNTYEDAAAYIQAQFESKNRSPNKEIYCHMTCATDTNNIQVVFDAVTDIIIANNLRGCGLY
# Avidin bead fluor: green autofluorescence of compounds with avidin beads – biophysical, 488/530 nm, flow cytometry, artefact control, profiling panel; fluorescence (KMESF) at 10 µM; compound fluorescence 488/530 nm; stronger effect = higher value; 220,000 tested, 0.38% active; in the data active = fluorescence above about 47
# GSH fluor: compound fluorescence on glutathione beads, profiling panel, artefact control, biophysical, 488/530 nm, flow cytometry; GSH beads flow cytometry, compound fluorescence 488/530 nm; stronger effect = higher value; fluorescence (KMESF) at 10 µM; 190,000 tested, 0.25% active; AID 1776, 2009; in the data active = fluorescence above about 89;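 note: glutathione beads carrying GST-tagged Bcl family fusion proteins plus one bare bead set; values are compound well signal with DMSO vehicle wells as background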
# RGS8-Gao reg: RGS8-Galphao binding modulators, primary screen, biochemical, multiplexed bead flow cytometry | AID 1423, 2008 | actives lie on both sides | Guanine nucleotide-binding protein G(o) subunit alpha (Homo sapiens), P09471 | response (percent of control binding), % at 10 µM | 220,000 tested, 0.34% active; in the data active = response below about 60% or above about 140%; inactive = in between;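 note: Galphao activated as the GDP aluminium fluoride complex binding bead-coupled RGS8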
# RGS16-Gao HTS: modulators of RGS16 binding to Galphao, primary screen, biochemical, human proteins, multiplexed bead flow cytometry. bead-based flow cytometry RGS16-Galphao binding, fluorescence; actives lie on both sides. 220,000 tested, 0.38% active. Regulator of G-protein signaling 16 (Homo sapiens) + Guanine nucleotide-binding protein …. binding response (% of control), % at 10 µM;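 note: Galphao activated by GDP with aluminum fluoride before binding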
# Target sequence (O15492 whole entry, looked up): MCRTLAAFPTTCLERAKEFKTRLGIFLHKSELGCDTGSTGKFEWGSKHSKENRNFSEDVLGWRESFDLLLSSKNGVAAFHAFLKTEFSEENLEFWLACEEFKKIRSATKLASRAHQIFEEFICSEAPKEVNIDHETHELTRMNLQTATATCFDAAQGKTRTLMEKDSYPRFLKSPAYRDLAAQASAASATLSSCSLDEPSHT
# Target sequence (P09471 whole entry, looked up): as the sequence (P09471 whole entry, looked up) above
# RGS4-Gao reg: modulators of RGS4 binding to Galphao, primary screen, biochemical, multiplexed bead flow cytometry. Guanine nucleotide-binding protein G(o) subunit alpha (Homo sapiens), P09471. actives lie on both sides. binding response (% of control), % at 10 µM. 220,000 tested, 0.33% active. AID 1415, 2008; in the data active = binding response below about 49% or above about 150%; inactive = in between;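 note: fluorescent Galphao activated with aluminum fluoride binding bead-coupled RGS4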
# RGS4-Gao HTS: modulators of RGS–Galpha-o binding, primary screen, biochemical, multiplexed beads, flow cytometry, RGS4/7/8/16/19 | RGS4–Galpha-o binding response, % at 10 µM | multiplexed bead flow cytometry | 1,600 tested, 99% active | shares compounds with RGS16-Gao HTS;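 note: fluorescently labeled Galpha-o bound to GDP with aluminium fluoride binding biotinylated RGS beads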
# Biotin-avidin: disruption of biotin probe capture by avidin, counter-screen for RGS protein interaction modulators, biochemical, flow cytometry, bead-based; shares compounds with RGS16-Gao HTS; streptavidin beads, fluorescein-biotin binding; inhibition, % at 10 µM; 1,700 tested, under 10 active; AID 1783, 2009;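 active = inhibition above 50%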;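 note: median green fluorescence of gated singlet beads compared with DMSO control wells; 0% = DMSO wells and 100% = complete loss of bead fluorescence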
# RGS8-Gao confirm: RGS8-Galphao binding modulators, confirmation, biochemical, multiplexed bead flow cytometry, single concentration; 1,700 tested, 3% active; bead-based flow cytometry RGS8-Galphao binding, fluorescence; actives lie on both sides; binding response (% of control), % at 10 µM; shares compounds with RGS16-Gao HTS; in the data active = binding response below about 72% or above about 130%; inactive = in between;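 note: Galphao activated as GDP AlF4 complex before binding bead RGS8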
# RGS7-Gao single: RGS7-Galphao binding modulators, confirmation, biochemical, multiplexed bead flow cytometry, single concentration; shares compounds with RGS16-Gao HTS; bead-based flow cytometry RGS7-Galphao binding; actives lie on both sides; response (percent of control binding), % at 10 µM; 1,700 tested, 7.8% active; AID 1837, 2009; in the data active = response below about 75% or above about 130%; inactive = in between;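 note: fluorescent Galphao activated with GDP and aluminum fluoride binding bead-coupled RGS7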
# RGS16-Gao single: modulators of RGS16-Galphao protein binding, confirmation, biochemical, single concentration, multiplexed bead flow cytometry | shares compounds with RGS16-Gao HTS | bead-based flow cytometry; actives lie on both sides | response (% of control binding), % at 10 µM | 1,700 tested, 4% active | AID 1838, 2009; in the data active = response below about 74% or above about 130%; inactive = in between;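 note: Galphao activated as the GDP aluminium fluoride complex binding bead-coupled RGS16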
# RGS4-Gao confirm: modulators of RGS4-Galphao protein binding, confirmation, biochemical, single concentration, multiplexed bead flow cytometry; shares compounds with RGS16-Gao HTS; actives lie on both sides; binding response (% of control), % at 10 µM; 1,700 tested, 4% active; AID 1840, 2009; in the data active = binding response below about 74% or above about 130%; inactive = in between
# RGS19-Gao single: regulators of RGS19-Galphao binding, confirmation, biochemical, single point, multiplexed bead flow cytometry. shares compounds with RGS16-Gao HTS. bead-based flow cytometry RGS19-Galphao binding; actives lie on both sides. response (percent of control binding), % at 10 µM. 1,700 tested, 5% active; in the data active = response below about 50% or above about 160%; inactive = in between;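 note: 100% = no compound control and 0% = blank background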
# Starred values were filed as active, the others as inactive; ? = inconclusive; / = no result shown; [ ] = another dose, or the depositor's remark. An excerpt weighted towards active compounds, which were near 1.2% of everything screened. Unless noted, the rule behind the calls is not given here.
SMILES,RGS7-Gao,Avidin bead fluor,GSH fluor,RGS8-Gao reg,RGS16-Gao HTS,RGS4-Gao reg,RGS4-Gao HTS,Biotin-avidin,RGS8-Gao confirm,RGS7-Gao single,RGS16-Gao single,RGS4-Gao confirm,RGS19-Gao single
COc1ccc(OC)c(CCNC(=O)Cn2sc3nc(C)cc(C)c3c2=O)c1,92,3,15,74,17*,92,92*,3,52*,71*,6.5*,69*,8.8*
COC1CCN(C(=O)CC2C(=O)NCCN2CC(C)(C)C)CC1 (stereo unspecified),2.1*,0,13,17*,5.7*,10*,/,3,105,98,107,99,110
O=C(Cn1c2[n+](c3ccc(C(F)(F)F)cc31)CCCCC2)Nc1ccccc1,104,9,9,101,106,105,/,/,/,/,/,/,/
Cc1c(NS(=O)(=O)N2CCCC2)c(=O)n(-c2ccccc2)n1C,102,7,48,101,96,97,/,/,/,/,/,/,/
Nc1nc(-c2ccc(Cl)cc2)nn1C(=O)c1cccs1,103,19,8,108,113,104,/,/,/,/,/,/,/
O=c1ccc2cc(S(=O)(=O)N3CCN(c4cc(Cl)ccc4Cl)CC3)ccc2o1,/,/,42,/,/,/,/,-2,100,102,101,101,103
CNC(=O)/C(C#N)=C/c1cc(C)n(-c2ccc(N3CCOCC3)cc2)c1C,?,114*,/,104,216*[activator],254*[activator],/,-1,102,92,96,95,107
O=C1OC(COc2ccc(Br)cc2)CN1c1ccccc1 (stereo unspecified),?,6,/,104,108,107,/,/,/,/,/,/,/
Cc1cc(C)n(-c2ncnc3sc4c(c23)CCCC4)n1,95,9,15,100,100,97,/,/,/,/,/,/,/
CCN(CC)CCN1C(=O)C(=O)/C(=C(/O)c2c(C)[nH]c(C(=O)OC)c2C)C1c1cccs1 (stereo unspecified),99,8,10,103,100,98,/,/,/,/,/,/,/
CCOc1ccccc1NC(=O)Nc1ccc(CC#N)cc1,?,6,/,101,105,103,/,/,/,/,/,/,/
CNC(=O)c1ccccc1Sc1ccccc1CO,?,7,/,81,98,94,/,0,110,106,112,106,106
Cc1ccc(NC(=O)Nc2ccc(F)cc2F)c(OC(F)F)c1,101,9,25,104,108,101,/,/,/,/,/,/,/
O=C(O)c1ccc(S(=O)(=O)c2ccc3c(c2)C(=O)N(NC(=O)c2cccnc2)C3=O)cc1,?,12,/,106,108,113,/,/,/,/,/,/,/
O=C(NC1=NCCS1)c1ccccc1OCc1ccccc1Cl,102,12,12,101,103,104,/,/,/,/,/,/,/
O=C(O)CC1S/C(=N/N=C/c2ccc([N+](=O)[O-])cc2)N(c2ccc(O)cc2)C1=O (stereo unspecified),112,5,19,104,108,107,/,/,/,/,/,/,/
CCOc1ccc(N(CC(=O)Nc2ccccc2)S(C)(=O)=O)cc1,85,7,8,81,-46*,80,80*,-1,99,95,95,96,100
CC1(C)N([O-])c2cc([N+](=O)[O-])ccc2[N+]1=O,?,0,/,29*,-9.3*,84,84*,/,/,/,/,/,/
CNC(=O)c1cccc2cccc(Sc3ccccc3C(=O)O)c12,?,3,/,100,99,103,/,/,/,/,/,/,/
CCc1nnc(NC(=O)c2cccc(S(=O)(=O)N3CCN(c4ccccc4)CC3)c2)s1,150*[activator],5,27,127,145,140,140*,0,103,102,103,105,108
O=c1[nH]c(=O)n(Cc2ccccc2)c2c1C(C(F)(F)F)(C(F)(F)F)N=C(c1ccco1)N2,45*,2,26,56*,42,49*,/,-1,101,101,101,100,98
Cc1nn(-c2ccccc2)c(C)c1/C=N/NC(=O)CSc1nnc(SCc2ccc(Cl)cc2)s1,157*[activator],68*,11,101,104,108,108*,0,97,92,85,93,58
COC(OC)c1ccnc(-c2ccc(OC(=O)c3cccs3)cc2)n1,?,0,11,15*,13*,23*,/,1,103,102,103,104,98
CCN(CC)CCCNC(=O)C1c2cc(OC)c(OC)cc2C(=O)N(C)C1c1cccs1 (stereo unspecified),130,12,33,153*[activator],454,153*[activator],/,-1,105,98,110,103,103
NC(=O)N/N=C/C=C/c1ccc(F)cc1,?,7,/,99,95,95,/,/,/,/,/,/,/
Cc1cccc2sc(NC(=O)[C@@H]3CCCN3C(=O)c3cccs3)nc12,111,7,16,131,211*[activator],101,101*,-3,100,96,100,97,101
C=C(C)c1cccc(C(C)(C)NC(=O)N2CCCCC2CC)c1 (stereo unspecified),124,7,8,172*[activator],404,142,142*,/,/,/,/,/,/

# Bioassay records as filed in PubChem.
